# Source: PubChem BioAssay (National Center for Advancing Translational Sciences (NCATS))
# CtBP-E1A blk: inhibitors of CtBP/E1A interaction; 340,000 tested, 0.49% active; activity change, % (no concentration beside the values); AlphaScreen GST-E1A/His-CtBP binding, 1536-well; stronger effect = lower value; in the data active = activity change below about -65%; inconclusive = mostly about -30% to -63%
#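 In 5 uL wells, 23 nL compound meets equimolar GST-E1A and His-CtBP (5X stock 125 nM each) for 2 h, 37 °C. Beads (5X, 50 ug/mL) then 1 h, 37 °C, dark.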
# DT40 TDP1 CPT: growth inhibition of DT40 Tdp1-/-;hTDP1 cells with camptothecin (screen for TDP1 inhibitors); chicken DT40 Tdp1-/-;hTDP1 cells + 20 nM CPT, ATP luminescence, 48 h; 420,000 tested, 12% active; Potency, µM (highest dose often 46.2 µM), inactives show at the top dose activity change, negative = growth inhibition, usual class: inhibitors; note: potency is the fitted concentration of half-maximal effect; nearly all actives have a fitted effect of over 55% in size
#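 Chicken DT40 Tdp1-/- cells stably complemented with human TDP1 were seeded at 400 cells/well in medium containing 20 nM camptothecin, exposed to pin-transferred compounds, and grown at 37 °C for at least 48 hr. Viability was read as ATP luminescence.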
# DT40 TDP1 no CPT: qHTS for Inhibitors of human tyrosyl-DNA phosphodiesterase 1 (TDP1): qHTS in cells in absence of CPT; 420,000 tested, 15% active; Potency, µM (series often up to 46.2 µM), for inactives: top-dose activity change, negative = growth inhibition, usual class: inhibitors; DT40 Tdp1-/- hTDP1 cells, no CPT, ATP luminescence, 48 h; note: potency is the fitted concentration of half-maximal effect; nearly all actives have a fitted effect of over 55% in size
#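 Chicken DT40 Tdp1-/- cells complemented with human TDP1, screened without camptothecin (DMSO vehicle only), 400 cells/well. Compounds pin-transferred, cells incubated at 37 °C for at least 48 hr. Growth read as ATP-dependent luminescence (CellTiter-Glo, 30 min at RT).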
# Six1-Eya2 inh: Six1/Eya2 interaction inhibition; AID 651725; 360,000 tested, 0.56% active; AlphaScreen GST-Six1/His-Eya2 binding, biochemical; stronger effect = lower value; activity change, % (no concentration beside the values); Q15475+O00167; in the data active = activity change below about -65%; inconclusive = mostly about -30% to -63%
#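 AlphaScreen luminescence read after one hour at 37 °C in darkness. Pin-transferred compounds met GST-Six1 and His-Eya2 protein (5X stock 250 nM/500 nM) plus glutathione donor and Ni-chelate acceptor beads (5X, 50 ug/mL).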
# IL-1B inflam inh: blocks inflammasome-driven IL-1 beta release; 360,000 tested, 4.7% active; THP-1 LPS/ATP IL-1B secretion, AlphaLISA, 16 h; stronger effect = lower value; activity change, % at 57.5 µM; in the data active = activity change below about -50%; inconclusive = mostly about -30% to -49%
#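 Secreted IL-1B measured by AlphaLISA bead assay after 16 h compound exposure of THP-1 cells; compounds (final up to 57.5 uM) added 1 h before LPS (250 ng/mL) and ATP (1.25 mM) stimulation; lower signal means less secretion.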
# TDP1 inh: blocks human tyrosyl-DNA phosphodiesterase 1 | Q9NUW8 | Potency, µM (highest dose often 130 µM), inactives show at the highest dose activity change, negative = inhibition, most hits filed as inhibitors | 350,000 tested, 0.28% active | recombinant TDP1, AlphaScreen DNA substrate cleavage | AID 485290; note: potency is the fitted concentration of half-maximal effect; nearly all actives have a fitted effect of over 40% in size
# Target sequence (Q9NUW8 whole entry, looked up): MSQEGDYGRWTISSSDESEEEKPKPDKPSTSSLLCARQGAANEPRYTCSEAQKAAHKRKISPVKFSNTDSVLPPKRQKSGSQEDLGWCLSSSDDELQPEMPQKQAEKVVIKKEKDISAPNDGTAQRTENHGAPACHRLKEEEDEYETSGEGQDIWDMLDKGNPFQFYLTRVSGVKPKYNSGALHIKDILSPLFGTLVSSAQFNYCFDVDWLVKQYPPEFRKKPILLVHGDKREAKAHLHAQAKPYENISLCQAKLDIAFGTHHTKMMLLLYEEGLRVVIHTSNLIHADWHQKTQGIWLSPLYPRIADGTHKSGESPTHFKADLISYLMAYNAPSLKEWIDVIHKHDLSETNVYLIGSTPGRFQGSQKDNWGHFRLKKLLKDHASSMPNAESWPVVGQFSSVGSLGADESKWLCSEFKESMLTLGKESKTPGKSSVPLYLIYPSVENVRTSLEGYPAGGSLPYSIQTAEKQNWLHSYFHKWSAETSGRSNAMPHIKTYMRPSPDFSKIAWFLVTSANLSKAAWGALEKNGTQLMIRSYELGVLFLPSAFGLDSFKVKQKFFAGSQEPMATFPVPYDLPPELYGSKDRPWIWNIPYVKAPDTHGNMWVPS
#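 E. coli-derived human Tdp1, 1 nM final. Cpd preinc 15 min RT; substrate 15 nM final, 5 min RT; AS bead mix 10 ug/ml final, 10 min RT. Signal loss = tyrosine-FITC cleavage. No-enzyme wells = max signal.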
# An asterisk follows results filed as active; ? = inconclusive; nt = no result given; ! = not active in a repeat; [ ] = another dose, or the depositor's remark. Most compounds without a hit are left out; they make up all but 18% or so of the library. Unless noted, calls come from the whole dose curve; as a rule, active = well fitted curve in the direction sought with a large enough effect; inconclusive = small, poorly fitted or top-dose-only effect, or another doubt; inactive = no such curve, though single readings can be large; an effect the other way counts as inactive or inconclusive. % is set by controls: 0 for no effect and ±100 for the full control effect.
SMILES,CtBP-E1A blk,DT40 TDP1 CPT,DT40 TDP1 no CPT,Six1-Eya2 inh,IL-1B inflam inh,TDP1 inh
Cc1ccc(-c2cn(-c3ccccc3)c3[n+]2CCCS3)cc1,5.7,0.651µM*,0.366µM*,2.1,-63.3*,1.0%
CCOC(=O)c1ccc(NC(=O)CC2C(=O)N(c3ccc(C)cc3)C(=O)N2C2CCCCC2)cc1 (centres undefined),nt,-24.7%,-15.9%,nt,nt,-3.8%
COC(=O)C1=C(C)NC(=S)NC1c1ccc(-c2ccccc2C(=O)OC)o1 (centres undefined),-2.3,?,18.4µM*,-5.0,-10.0,3.8%
COCCCNC(=O)Cn1c(=O)n(-c2ccccc2)c(=O)c2c1c1cc(OC)ccc1n2C,nt,-5.3%,-15.3%,nt,nt,2.8%
N#CCc1c(C#N)c(N)nc(N2CCN(S(=O)(=O)c3ccccc3)CC2)c1C#N,-2.0,8.2µM*,16.4µM*,-8.9,-18.0,9.1%[56.1 µM]
Clc1ccc(-n2cnc3c(Cl)ncnc32)cc1Cl,-0.2,4.61µM*,6.51µM*,2.7,?,nt
COc1ccccc1CC(=O)Nc1ccc(NC(=O)c2cccs2)cc1,-5.0,-2.8%,9.6%,-7.6,-11.9,2.9%
CCOc1ccccc1NC(=O)C1CCCN(S(=O)(=O)c2ccc(OC)c(C)c2)C1 (centres undefined),-0.4,?,16.4µM*,-7.3,-1.9,0.0%
CC(C)COP(=O)(OCC(C)C)C(O)c1ccc(F)cc1 (centres undefined),-1.4,-15.4%,-18.4%,1.0,1.8,2.8%
O=C(O)CCS(=O)(=O)c1nc(-c2cccs2)cc(C(F)(F)F)n1,3.3,10.3µM*,14.6µM*,-2.5,-28.9,5.6%
COc1ccc(CC(=O)NNC(=O)c2cccs2)cc1OC,5.6,8.8%,13.4%,4.9,-6.3,-2.5%
CCOc1ccc(-n2c(SCC(=O)NC(C)CC)nc3n[nH]c(C)c3c2=N)cc1 (centres undefined),?,?,18.4µM*,-13.5,-14.8,-1.0%
C(=C\c1ccccc1)/CN1CCN(C(c2ccnc3ccccc23)c2nnnn2C2CCCC2)CC1 (centres undefined),-15.2,?,14.6µM*,-6.3,-28.7,nt
Cc1cc(NC(=O)CSc2nc(-c3ccco3)cc(C(F)(F)F)n2)n(-c2ccccc2)n1,-1.7,4.11µM*,4.11µM*,8.7,44.9,-6.6%
COc1cc(C)ccc1OCCCOc1ccccc1Br,9.7,-10.2%,-21.9%,28.7,?,-12.4%
COc1ccc(/C=N\NC(=O)c2sccc2C)cc1Cn1nc(C)cc1C,-7.8,7.31µM*,?,-2.1,-12.9,3.5%
COC(=O)[C@H]1[C@H]2C[C@@H]3c4[nH]c5cc(OC)ccc5c4CCN3C[C@H]2C[C@@H](OC(=O)c2cc(OC)c(OC)c(OC)c2)[C@@H]1OC,-28.1,16.4µM*!,?,?,-29.2,16.2%[56.1 µM]
Cc1cccc2c(N3CCCC3)nc(CNS(=O)(=O)c3ccccc3Cl)nc12,nt,-13.5%[9.04 µM],-29.0%,nt,nt,nt
CCc1nn2c(=O)cc(CSc3nc(C)cc(=O)[nH]3)nc2s1,3.2,-2.1%,-1.6%,0.0,3.3,2.0%
O=C(Nc1cc(Cl)ccc1Cl)c1ccc2c(c1)N(Cc1cccc(Cl)c1)C(=O)c1ccccc1S2=O (centres undefined),nt,-14.1%,-29.8%,nt,nt,1.9%
Clc1ccc(-c2csc(=Nc3cccnc3)n2CCCn2ccnc2)cc1Cl,-12.3,23.1µM*,14.6µM*,-24.3,-87.7*,10.9%
O=C(CSc1c2c(nc3ccc(Cl)cc13)CCCC2)N1CCN(c2ccc(Cl)cc2)CC1,nt,11.6µM*,16.4µM*,nt,nt,2.3%
COC(=O)[C@@]1(Cc2ccccc2)[C@H]2C(=O)N(Cc3ccccc3)C(=O)[C@H]2[C@H]2CN=C(SCC3CC3)N21,-3.9,?,23.1µM*,-6.7,41.2,0.1%[56.1 µM]
c1ccc(C2=NNC(c3ccccn3)=NN2)nc1,-80.5*,9.2µM*,9.2µM*,-70.9*,?,nt
Cc1cc(N2CCN(C(C(=O)NC3CCCC3)c3ccc(-c4ccccc4)cc3)CC2)c2ccccc2n1 (centres undefined),-4.4,7.31µM*,8.2µM*,-6.5,4.4,nt
SMILES,CtBP-E1A blk,DT40 TDP1 CPT,DT40 TDP1 no CPT,Six1-Eya2 inh,IL-1B inflam inh,TDP1 inh
Nc1cc(S(=O)(=O)N2CCOCC2)ccc1Oc1cccc(Br)c1,-26.4,?,?,2.6,-61.0*,-11.9%
CC(C)[C@H]1COCCS(=O)(=O)N1Cc1ccccc1,nt,?,10µM*!,6.5,12.9,nt
Cc1ccc(NC(c2cccc(Cl)c2)c2nnc(-c3ccccc3)o2)cc1F (centres undefined),nt,?,?,nt,nt,5.0%
CCCNC(=O)c1cc(C2CCCCN2C(=O)c2cc(F)ccc2C)on1 (centres undefined),0.7,-27.7%,-21.7%,12.0,38.3,nt
CCOC(=O)CSC1=C(C#N)C(c2ccc(Cl)cc2)C(C(=O)OC)C(=O)N1 (centres undefined),?,?,?,-2.1,-18.1,-6.8%
Cc1cc(N2CCC(C)CC2)c(F)cc1[N+](=O)[O-],3.8,-17.6%,-9.1%,-2.2,7.4,2.6%
COCCN(Cc1cc2cc3c(cc2nc1Cl)OCO3)C(=O)Nc1ccc(OC)cc1,nt,?,10.3µM*,-3.8,13.0,0.0%
CCc1ccc([C@@H]2CC(=O)[C@@H]3CN(S(=O)(=O)c4ccccc4)[C@H](c4ccc(OC)cc4)C[C@@H]3N2S(=O)(=O)c2ccc(C)cc2)cc1,-8.9,-56.7%,-22.9%,-9.4,20.4,nt
CC[C@@]12C(=O)N(c3cccc(F)c3)C(=O)N1[C@H](c1cccc(C)c1)[C@@H]1C(=O)N(Cc3ccccc3)C(=O)[C@@H]12,-2.4,-17.3%,-17.5%,1.0,-3.7,nt
O=c1c2cn[nH]c2nc(SCc2cccc(Br)c2)n1-c1ccc(Cl)cc1,nt,?,?,nt,nt,13.0%
O=C1c2cccc3cccc(c23)C(=O)N1OS(=O)(=O)c1ccc(Cl)cc1,1.3,?,18.4µM*,-21.6,-1.3,2.7%
O=[N+]([O-])c1ccc(-n2nnnc2-c2ccccc2)cc1,nt,?,?,-0.6,12.5,-2.6%
NC(CO)c1csc(NC(=O)Nc2ccccc2Cc2ccccc2)n1 (centres undefined),?,?,?,?,-13.3,nt
O=C(CNC(=O)c1ccc(N2C(=O)c3ccccc3C2=O)cc1)OCC(=O)c1cccc2ccccc12,-24.1,-17.7%,-13.2%,3.1,8.6,5.3%
CCOc1ccc(NS(=O)(=O)c2ccc(NC(=S)NC(C)=O)cc2)cc1,-0.9,23.1µM*,23.1µM*,5.1,33.5,0.0%
COC(=O)[C@@]1(Cc2ccccc2)[C@H]2C(=O)N(C)C(=O)[C@H]2[C@H]2CN=C(SCc3ccc(C#N)cc3)N21,4.6,?,?,-3.1,-9.9,0.7%[56.1 µM]
CC1=CC(=O)C(C(C)C)=C/C1=N/OC(=O)c1cccc([N+](=O)[O-])c1,4.0,23.1µM*,11.6µM*,3.6,-100.6*,3.6%
CCCCn1c(=O)c2oc3ccccc3c2n(CC(=O)Nc2ccc(CC)cc2)c1=O,nt,13µM*,?,nt,nt,2.6%
